Test in all cases: DAPPL (digital affinity profiling via proximity ligation, sequencing); 10 mM Tris-HCl pH 7.5, 50 mM NaCl, 1 mM DTT, 4% glycerol, room temperature, 30 min; GST-TFs on glutathione beads, 16-mer random dsDNA library, 0.1% formaldehyde crosslink after washing; high values mean tight binding
Experiment [1] deals with T1, FLI1 (Homo sapiens, UniProt Q01543 1-452).
T1 sequence: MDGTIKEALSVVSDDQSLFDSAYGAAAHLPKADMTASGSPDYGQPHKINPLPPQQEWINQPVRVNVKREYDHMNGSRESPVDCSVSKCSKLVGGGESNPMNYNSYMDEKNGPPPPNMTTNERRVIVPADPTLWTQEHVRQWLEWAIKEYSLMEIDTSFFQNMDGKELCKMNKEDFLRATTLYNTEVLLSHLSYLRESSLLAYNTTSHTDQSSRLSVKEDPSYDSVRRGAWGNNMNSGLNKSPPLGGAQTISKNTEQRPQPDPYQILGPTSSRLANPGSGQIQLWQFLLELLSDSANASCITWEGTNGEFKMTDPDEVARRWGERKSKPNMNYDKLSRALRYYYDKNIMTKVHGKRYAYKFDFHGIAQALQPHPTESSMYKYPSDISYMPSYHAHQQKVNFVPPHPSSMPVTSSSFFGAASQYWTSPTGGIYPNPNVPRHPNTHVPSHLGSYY
The settings on record: protein: recombinant; tags: N-terminal GST; dsDNA, one strand shown. Summed up:
(§1)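 Sequencing on an Illumina NextSeq500 followed washing, crosslinking with 0.1% formaldehyde, proximity ligation (BsaI/T4 ligase, 1 h, 37 °C) and PCR amplification of pools that had been incubated for 30 min at room temperature with 200 nmole of a random double-stranded 16-mer DNA library in Tris/NaCl/DTT/glycerol buffer. Each pool held DNA-barcoded human transcription factors, expressed in yeast as GST fusions and captured on glutathione beads, plus a tag-only sample. Binding signal is a hexamer's read frequency for a factor divided by its frequency in the tag-only sample.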

Experiment [2] deals with T2, ELK1 (Homo sapiens, UniProt P19419 1-428).
T2 sequence: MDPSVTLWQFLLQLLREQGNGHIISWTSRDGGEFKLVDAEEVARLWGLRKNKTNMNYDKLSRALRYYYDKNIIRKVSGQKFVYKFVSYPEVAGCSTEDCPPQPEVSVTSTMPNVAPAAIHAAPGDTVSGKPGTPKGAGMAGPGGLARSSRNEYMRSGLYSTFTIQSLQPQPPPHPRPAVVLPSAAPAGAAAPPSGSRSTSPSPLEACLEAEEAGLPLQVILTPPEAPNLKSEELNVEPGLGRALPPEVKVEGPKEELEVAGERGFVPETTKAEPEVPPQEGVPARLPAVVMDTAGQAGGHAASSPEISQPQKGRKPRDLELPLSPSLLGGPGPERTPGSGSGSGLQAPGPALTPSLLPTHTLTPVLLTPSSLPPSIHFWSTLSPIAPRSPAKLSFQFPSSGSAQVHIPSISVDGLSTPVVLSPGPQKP
The settings on record: protein: recombinant; tags: N-terminal GST; dsDNA, one strand shown. Summed up:
as §1

Experiment [3] deals with T3, GABPA (Homo sapiens, UniProt Q06546 1-454).
T3 sequence: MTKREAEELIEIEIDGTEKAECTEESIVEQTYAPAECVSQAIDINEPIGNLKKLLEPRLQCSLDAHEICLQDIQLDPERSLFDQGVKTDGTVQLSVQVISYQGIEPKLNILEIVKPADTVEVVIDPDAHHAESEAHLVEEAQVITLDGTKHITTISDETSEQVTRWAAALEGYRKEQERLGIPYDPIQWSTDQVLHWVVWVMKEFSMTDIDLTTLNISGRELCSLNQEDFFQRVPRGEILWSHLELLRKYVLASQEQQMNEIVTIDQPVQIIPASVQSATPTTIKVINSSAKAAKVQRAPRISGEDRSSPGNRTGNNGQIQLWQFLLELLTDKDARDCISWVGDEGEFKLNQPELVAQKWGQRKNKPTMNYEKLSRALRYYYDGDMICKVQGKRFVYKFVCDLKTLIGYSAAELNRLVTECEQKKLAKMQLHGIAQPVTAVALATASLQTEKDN
The settings on record: protein: recombinant; tags: N-terminal GST; dsDNA, one strand shown. Summed up: as §1

Experiment [4] deals with T4, ERG (Homo sapiens, UniProt P11308 1-479).
T4 sequence: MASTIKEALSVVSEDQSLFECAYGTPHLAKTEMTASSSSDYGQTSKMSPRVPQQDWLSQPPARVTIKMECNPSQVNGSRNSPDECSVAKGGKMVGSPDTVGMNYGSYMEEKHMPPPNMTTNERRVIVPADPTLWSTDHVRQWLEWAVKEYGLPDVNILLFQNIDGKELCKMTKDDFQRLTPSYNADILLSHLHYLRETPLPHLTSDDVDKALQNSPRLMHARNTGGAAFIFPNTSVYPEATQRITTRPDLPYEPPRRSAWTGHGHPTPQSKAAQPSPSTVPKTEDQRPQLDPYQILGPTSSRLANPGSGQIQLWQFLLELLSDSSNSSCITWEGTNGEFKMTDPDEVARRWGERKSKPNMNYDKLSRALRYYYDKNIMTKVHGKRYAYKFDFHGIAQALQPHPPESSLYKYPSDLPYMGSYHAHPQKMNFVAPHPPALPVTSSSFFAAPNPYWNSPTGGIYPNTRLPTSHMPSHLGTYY
As to conditions: protein: recombinant; tags: N-terminal GST; dsDNA, one strand shown. Summed up:
as §1

In experiment [5] the target is ELF1 (Homo sapiens, UniProt P32519 1-619). The settings on record: protein: recombinant; tags: N-terminal GST; dsDNA, one strand shown. Summed up: as §1
The target of experiment [6] is T5, EHF (Homo sapiens, UniProt Q9NZC4 1-300).
T5 sequence: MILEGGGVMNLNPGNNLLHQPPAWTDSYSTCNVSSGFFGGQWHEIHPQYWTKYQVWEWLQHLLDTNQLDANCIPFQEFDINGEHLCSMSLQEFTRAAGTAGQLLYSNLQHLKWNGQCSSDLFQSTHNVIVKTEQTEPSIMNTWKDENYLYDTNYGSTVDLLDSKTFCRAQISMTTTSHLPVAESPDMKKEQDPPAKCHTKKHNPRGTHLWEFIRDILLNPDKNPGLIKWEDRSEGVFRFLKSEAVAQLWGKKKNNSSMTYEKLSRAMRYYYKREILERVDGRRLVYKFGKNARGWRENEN
As to conditions: protein: recombinant; tags: N-terminal GST; dsDNA, one strand shown. Summed up: as §1

The target in experiment [7] is SPI1 (Homo sapiens, UniProt P17947 1-270). As to conditions: protein: recombinant; tags: N-terminal GST; dsDNA, one strand shown. Summed up:
as §1

Experiment [8] addresses SPIB (Homo sapiens, UniProt Q01892 1-262). The settings on record: protein: recombinant; tags: N-terminal GST; dsDNA, one strand shown. Summed up:
as §1

The target of experiment [9] is T6, ELK3 (Homo sapiens, UniProt P41970 1-407).
T6 sequence: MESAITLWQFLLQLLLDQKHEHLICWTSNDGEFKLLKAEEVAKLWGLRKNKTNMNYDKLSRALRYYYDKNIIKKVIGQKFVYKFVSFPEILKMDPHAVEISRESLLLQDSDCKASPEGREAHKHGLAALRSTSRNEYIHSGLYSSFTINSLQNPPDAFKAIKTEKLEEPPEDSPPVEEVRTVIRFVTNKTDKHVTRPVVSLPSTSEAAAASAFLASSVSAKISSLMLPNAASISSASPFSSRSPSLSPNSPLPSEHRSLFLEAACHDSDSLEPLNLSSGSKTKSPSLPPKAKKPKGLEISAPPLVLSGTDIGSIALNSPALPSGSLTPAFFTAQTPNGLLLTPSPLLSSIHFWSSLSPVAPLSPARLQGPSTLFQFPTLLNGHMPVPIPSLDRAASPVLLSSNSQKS
As to conditions: protein: recombinant; tags: N-terminal GST; dsDNA, one strand shown. Summed up: as §1

Experiment [10] has as its target T7, FEV (Homo sapiens, UniProt Q99581 1-238).
T7 sequence: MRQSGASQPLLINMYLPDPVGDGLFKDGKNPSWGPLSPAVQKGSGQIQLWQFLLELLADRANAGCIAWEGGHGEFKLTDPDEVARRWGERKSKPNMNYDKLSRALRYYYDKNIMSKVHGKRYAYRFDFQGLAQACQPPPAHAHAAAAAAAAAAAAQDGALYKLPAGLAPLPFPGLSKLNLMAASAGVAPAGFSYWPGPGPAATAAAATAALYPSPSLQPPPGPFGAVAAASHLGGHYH
As to conditions: protein: recombinant; tags: N-terminal GST; dsDNA, one strand shown. Summed up:
as §1

Experiment [11] has as its target ETV5 (Homo sapiens, UniProt P41161 1-510). As to conditions: protein: recombinant; tags: N-terminal GST; dsDNA, one strand shown. Summed up: as §1
For experiment [12], the target named is HSF1 (Homo sapiens, UniProt Q00613 1-529). The settings on record: protein: recombinant; tags: N-terminal GST; chain copies: 3; dsDNA, one strand shown. Summed up: as §1
Experiment [13] deals with T8, SPIC (Homo sapiens, UniProt Q8N5J4 1-248).
T8 sequence: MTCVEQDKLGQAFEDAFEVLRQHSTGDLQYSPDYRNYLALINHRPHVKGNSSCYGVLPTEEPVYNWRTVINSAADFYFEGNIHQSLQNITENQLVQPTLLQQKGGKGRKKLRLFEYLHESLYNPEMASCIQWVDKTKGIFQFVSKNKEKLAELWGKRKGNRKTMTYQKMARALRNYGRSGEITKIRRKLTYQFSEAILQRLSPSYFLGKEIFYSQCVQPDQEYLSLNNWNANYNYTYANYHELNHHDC
The settings on record: protein: recombinant; tags: N-terminal GST; dsDNA, one strand shown. Summed up:
as §1

Experiment [14] has as its target ELF4 (Homo sapiens, UniProt Q99607 1-663). The settings on record: protein: recombinant; tags: N-terminal GST; dsDNA, one strand shown. Summed up:
as §1

The target of experiment [15] is T9, ELK4 (Homo sapiens, UniProt P28324-2 1-405).
T9 sequence: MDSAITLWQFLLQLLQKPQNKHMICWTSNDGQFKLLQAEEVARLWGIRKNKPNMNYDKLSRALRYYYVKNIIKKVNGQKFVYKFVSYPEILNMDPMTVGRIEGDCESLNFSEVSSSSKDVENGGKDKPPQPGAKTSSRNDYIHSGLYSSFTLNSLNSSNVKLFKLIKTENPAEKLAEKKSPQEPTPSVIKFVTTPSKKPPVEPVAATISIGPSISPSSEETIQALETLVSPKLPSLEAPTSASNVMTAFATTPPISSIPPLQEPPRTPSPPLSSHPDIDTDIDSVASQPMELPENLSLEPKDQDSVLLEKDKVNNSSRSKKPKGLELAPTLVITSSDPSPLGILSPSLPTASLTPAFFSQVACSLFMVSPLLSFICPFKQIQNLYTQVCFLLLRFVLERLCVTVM
As to conditions: protein: recombinant; tags: N-terminal GST; dsDNA, one strand shown. Summed up: as §1

Experiment [16] concerns the target T10, ETV2 (Homo sapiens, UniProt O00321 1-342).
T10 sequence: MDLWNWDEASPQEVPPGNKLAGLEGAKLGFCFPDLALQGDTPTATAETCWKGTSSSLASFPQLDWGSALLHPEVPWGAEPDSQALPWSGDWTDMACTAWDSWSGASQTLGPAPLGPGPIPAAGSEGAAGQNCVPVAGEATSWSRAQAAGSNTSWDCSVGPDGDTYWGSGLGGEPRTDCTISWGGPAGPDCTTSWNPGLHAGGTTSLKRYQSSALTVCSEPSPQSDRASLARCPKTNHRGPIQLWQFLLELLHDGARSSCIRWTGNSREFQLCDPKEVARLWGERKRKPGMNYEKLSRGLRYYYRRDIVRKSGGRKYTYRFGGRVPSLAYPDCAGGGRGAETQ
As to conditions: protein: recombinant; tags: N-terminal GST; dsDNA, one strand shown. Summed up: as §1

The target in experiment [17] is CRX (Homo sapiens, UniProt O43186 1-299). As to conditions: protein: recombinant; tags: N-terminal GST; dsDNA, one strand shown. Summed up:
as §1

Experiment [18] has as its target ETV1 (Homo sapiens, UniProt P50549 1-477). The settings on record: protein: recombinant; tags: N-terminal GST; dsDNA, one strand shown. Summed up: as §1

ELF4, sequence (Q99607 whole entry): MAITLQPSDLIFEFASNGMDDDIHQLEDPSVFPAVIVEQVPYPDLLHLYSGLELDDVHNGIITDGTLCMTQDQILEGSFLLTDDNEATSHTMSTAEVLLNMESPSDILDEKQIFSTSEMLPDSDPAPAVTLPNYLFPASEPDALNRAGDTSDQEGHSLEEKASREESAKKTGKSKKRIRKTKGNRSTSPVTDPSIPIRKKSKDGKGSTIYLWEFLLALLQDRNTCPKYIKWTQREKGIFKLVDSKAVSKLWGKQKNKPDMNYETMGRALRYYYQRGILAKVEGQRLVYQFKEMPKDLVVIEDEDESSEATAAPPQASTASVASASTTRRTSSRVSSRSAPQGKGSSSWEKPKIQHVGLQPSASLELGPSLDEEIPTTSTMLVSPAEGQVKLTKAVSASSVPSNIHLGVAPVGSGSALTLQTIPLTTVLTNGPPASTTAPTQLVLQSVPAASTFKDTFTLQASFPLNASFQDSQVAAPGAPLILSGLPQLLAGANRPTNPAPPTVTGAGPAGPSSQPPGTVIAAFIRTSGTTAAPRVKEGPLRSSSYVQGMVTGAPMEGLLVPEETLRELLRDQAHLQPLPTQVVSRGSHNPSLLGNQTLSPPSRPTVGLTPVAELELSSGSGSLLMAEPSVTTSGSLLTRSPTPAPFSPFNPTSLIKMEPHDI
ETV1, sequence (P50549 whole entry): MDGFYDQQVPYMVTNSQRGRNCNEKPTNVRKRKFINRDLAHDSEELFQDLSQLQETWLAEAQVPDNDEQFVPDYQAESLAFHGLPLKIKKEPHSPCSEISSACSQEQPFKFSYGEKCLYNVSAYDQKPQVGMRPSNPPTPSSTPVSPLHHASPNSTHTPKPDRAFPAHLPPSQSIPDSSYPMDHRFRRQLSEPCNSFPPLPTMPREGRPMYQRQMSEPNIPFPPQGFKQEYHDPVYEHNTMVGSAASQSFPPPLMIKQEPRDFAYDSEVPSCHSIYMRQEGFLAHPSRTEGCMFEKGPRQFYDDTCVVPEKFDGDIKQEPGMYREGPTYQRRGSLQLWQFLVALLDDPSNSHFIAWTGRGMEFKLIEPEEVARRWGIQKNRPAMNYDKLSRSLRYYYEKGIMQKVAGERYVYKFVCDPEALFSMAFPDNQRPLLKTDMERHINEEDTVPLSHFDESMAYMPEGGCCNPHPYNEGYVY
CRX, sequence (O43186 whole entry): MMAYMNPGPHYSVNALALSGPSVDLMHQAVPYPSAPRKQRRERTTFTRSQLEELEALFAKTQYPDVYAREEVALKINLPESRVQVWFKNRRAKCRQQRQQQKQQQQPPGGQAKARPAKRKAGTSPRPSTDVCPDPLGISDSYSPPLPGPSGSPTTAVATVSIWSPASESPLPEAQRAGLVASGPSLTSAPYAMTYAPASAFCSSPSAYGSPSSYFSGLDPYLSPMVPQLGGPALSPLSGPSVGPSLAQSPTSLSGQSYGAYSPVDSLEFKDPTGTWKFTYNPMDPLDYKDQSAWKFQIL
HSF1, sequence (Q00613 whole entry): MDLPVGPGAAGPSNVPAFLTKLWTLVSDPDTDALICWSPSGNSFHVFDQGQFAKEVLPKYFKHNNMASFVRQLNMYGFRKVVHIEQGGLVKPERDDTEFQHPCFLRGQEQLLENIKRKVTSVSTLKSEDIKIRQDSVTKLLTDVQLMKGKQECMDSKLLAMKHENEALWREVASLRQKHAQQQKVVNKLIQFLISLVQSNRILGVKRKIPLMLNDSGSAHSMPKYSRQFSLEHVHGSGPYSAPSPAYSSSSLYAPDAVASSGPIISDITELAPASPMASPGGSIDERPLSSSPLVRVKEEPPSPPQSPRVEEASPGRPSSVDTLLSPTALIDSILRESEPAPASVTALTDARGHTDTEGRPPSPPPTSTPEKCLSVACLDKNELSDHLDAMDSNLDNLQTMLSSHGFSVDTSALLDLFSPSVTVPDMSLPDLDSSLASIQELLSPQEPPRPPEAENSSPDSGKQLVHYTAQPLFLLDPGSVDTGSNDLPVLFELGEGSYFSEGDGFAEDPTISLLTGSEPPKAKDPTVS
SPIB, sequence (Q01892 whole entry): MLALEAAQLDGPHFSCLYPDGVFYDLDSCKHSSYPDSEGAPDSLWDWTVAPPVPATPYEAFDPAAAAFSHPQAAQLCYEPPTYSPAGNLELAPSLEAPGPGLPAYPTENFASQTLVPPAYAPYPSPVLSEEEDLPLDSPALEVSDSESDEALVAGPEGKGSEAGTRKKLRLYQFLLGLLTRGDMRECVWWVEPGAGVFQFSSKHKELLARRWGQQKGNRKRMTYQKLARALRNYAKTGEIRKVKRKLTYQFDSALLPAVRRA
ELF1, sequence (P32519 whole entry): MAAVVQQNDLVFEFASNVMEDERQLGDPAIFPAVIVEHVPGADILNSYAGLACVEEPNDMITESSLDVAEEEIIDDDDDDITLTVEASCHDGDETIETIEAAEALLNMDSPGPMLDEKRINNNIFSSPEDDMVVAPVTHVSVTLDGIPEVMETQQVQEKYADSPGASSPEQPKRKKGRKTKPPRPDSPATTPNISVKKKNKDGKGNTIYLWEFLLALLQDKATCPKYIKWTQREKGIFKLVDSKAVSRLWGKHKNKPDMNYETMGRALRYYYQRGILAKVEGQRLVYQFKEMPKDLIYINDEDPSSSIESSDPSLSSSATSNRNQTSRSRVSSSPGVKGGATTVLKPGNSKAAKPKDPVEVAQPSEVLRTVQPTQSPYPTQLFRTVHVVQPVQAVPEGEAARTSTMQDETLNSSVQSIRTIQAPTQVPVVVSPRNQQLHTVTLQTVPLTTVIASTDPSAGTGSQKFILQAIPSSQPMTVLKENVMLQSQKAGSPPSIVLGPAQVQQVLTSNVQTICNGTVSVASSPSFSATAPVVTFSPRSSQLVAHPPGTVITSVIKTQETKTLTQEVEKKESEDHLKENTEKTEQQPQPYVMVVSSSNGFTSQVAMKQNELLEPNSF
ETV5, sequence (P41161 whole entry): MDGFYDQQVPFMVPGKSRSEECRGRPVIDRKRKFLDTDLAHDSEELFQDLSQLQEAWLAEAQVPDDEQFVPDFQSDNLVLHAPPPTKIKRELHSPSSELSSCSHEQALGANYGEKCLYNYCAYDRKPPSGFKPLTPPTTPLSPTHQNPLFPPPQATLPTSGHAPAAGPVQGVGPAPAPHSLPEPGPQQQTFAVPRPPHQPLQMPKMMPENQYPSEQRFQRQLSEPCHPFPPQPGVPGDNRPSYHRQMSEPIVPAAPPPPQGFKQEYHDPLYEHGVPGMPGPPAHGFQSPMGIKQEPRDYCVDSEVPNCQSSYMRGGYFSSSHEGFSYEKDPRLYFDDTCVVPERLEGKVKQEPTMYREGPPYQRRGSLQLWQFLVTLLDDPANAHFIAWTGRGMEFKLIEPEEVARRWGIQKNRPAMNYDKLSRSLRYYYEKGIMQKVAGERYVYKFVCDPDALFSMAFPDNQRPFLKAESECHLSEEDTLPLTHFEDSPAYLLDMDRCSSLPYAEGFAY

In the case of TAAGCC, the binding signal in experiment [1] was 1.15 fold enrichment (6-mer frequency, TF over GST control); in experiment [2] it was 1.12 fold enrichment (6-mer frequency, TF over GST control); in [3] it was 1.19 fold enrichment (6-mer frequency, TF over GST control); in experiment [4] it was 1.13 fold enrichment (6-mer frequency, TF over GST control); in experiment [5], 1.16 fold enrichment (6-mer frequency, TF over GST control); in experiment [6], 1.08 fold enrichment (6-mer frequency, TF over GST control). The binding signal was 1.08 fold enrichment (6-mer frequency, TF over GST control) in [7]; 1.19 fold enrichment (6-mer frequency, TF over GST control) in [8]; 1.06 fold enrichment (6-mer frequency, TF over GST control) in experiment [9]; 1.15 fold enrichment (6-mer frequency, TF over GST control) in [10]; 1.12 fold enrichment (6-mer frequency, TF over GST control) in experiment [11]; 2.07 fold enrichment (6-mer frequency, TF over GST control) in experiment [12]. The binding signal in experiment [13] is 1.15 fold enrichment (6-mer frequency, TF over GST control); in [14] it was 1.19 fold enrichment (6-mer frequency, TF over GST control); in experiment [15] it was 1.15 fold enrichment (6-mer frequency, TF over GST control); in experiment [16], 1.09 fold enrichment (6-mer frequency, TF over GST control); in experiment [17], 3.55 fold enrichment (6-mer frequency, TF over GST control); in experiment [18], 1.14 fold enrichment (6-mer frequency, TF over GST control).

The record behind these values is PMC7862700, “An all-to-all approach to the identification of sequence-specific readers for epigenetic DNA modifications on cytosine”.
